# Measured values from publication PMC4336329 (PLoS ONE, 2015).
# In all, about 310,000 compounds went through this assay and about 14,000 (4.5%) showed an effect of 50% or more. Effects have a minus sign here. The full list was thinned out, with strong results kept by preference.
# Target: human ether-à-go-go-related gene (hERG) potassium channel (human, UniProt Q12809)
# Test: primary screen, population patch clamp on CHO cells stably expressing hERG; higher = less effect of the substance
# 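Note: peak tail current of the secondary pulse compared with the same well before compound.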
# human ether-à-go-go-related gene (hERG) potassium channel, sequence (Q12809 whole entry, looked up): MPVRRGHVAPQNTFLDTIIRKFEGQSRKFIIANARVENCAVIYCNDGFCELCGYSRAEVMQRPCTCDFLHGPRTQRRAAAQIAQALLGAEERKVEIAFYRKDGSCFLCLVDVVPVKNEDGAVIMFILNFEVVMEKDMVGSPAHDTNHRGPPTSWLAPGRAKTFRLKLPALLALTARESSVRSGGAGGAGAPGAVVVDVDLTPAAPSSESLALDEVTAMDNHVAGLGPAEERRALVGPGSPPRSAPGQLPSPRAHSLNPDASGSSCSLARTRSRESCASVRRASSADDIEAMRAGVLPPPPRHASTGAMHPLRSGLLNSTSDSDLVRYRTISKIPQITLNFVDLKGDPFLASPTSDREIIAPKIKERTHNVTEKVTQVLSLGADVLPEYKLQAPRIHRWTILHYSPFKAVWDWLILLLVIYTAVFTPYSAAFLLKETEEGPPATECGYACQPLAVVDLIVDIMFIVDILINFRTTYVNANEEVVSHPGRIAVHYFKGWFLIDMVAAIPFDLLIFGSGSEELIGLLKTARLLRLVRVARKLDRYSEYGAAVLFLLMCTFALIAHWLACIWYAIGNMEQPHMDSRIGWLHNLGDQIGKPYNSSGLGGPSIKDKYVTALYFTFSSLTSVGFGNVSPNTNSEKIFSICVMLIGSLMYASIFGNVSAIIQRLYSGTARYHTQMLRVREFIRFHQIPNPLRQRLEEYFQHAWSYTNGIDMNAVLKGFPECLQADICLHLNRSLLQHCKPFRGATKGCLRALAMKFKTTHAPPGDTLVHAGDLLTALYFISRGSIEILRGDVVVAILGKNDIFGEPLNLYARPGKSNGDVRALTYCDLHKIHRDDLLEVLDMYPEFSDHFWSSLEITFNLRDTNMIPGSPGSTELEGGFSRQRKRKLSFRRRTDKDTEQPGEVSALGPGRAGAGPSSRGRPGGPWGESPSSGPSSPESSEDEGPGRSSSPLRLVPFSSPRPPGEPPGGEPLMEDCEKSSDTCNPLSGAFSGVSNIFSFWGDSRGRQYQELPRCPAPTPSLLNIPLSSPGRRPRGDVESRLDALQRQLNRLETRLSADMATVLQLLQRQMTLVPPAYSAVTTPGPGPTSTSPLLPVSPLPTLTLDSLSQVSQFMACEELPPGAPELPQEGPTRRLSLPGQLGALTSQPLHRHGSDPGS
row,SMILES,"hERG current change (%, negative = inhibition) at 10uM"
1,Cc1ccc(C(=O)Nc2ncc(Cc3ccc(F)cc3)s2)o1,-2.85%
2,CCNc1nc(NCC)n2c(SCc3ccc(F)cc3)nnc2n1,-20.1%
3,COc1cccc(CN(CC(=O)NCc2ccc(F)cc2)C(=O)c2ccco2)c1,-39.2%
4,CSCCC(NC(=O)COc1ccccc1)C(=O)OCC(=O)c1cc2ccccc2o1 (centres unmarked),8.62%
5,Nc1nc(NCCc2ccccc2)nc(NCc2ccccc2)c1[N+](=O)[O-],20.4%
6,CN(C)c1ccc(NC(=O)N2CCOCC2)cc1,-3.34%
7,NC(=O)[C@H]1CC2(CC(c3cccc(NC(=O)CC(c4ccccc4)c4ccccc4)c3)=NO2)CN1C(=O)C(c1ccccc1)c1ccccc1 (some centres unmarked),8.82%
8,CCOC(=O)c1csc(NC(=O)c2ccccc2)n1,-8.86%
9,N=c1c2c3c(sc2ncn1Cc1ccccc1)CCCC3,-49.7%
10,O=C1c2ccccc2-c2ncnc3c(N4CCOCC4)cc(N4CCOCC4)c1c23,-60%
11,Cc1cccc(CCN2C(Nc3ccccc3)=NC[C@@H]2C)c1,-23%
12,O=C(Nc1cc(S(=O)(=O)N2CCOCC2)ccc1N1CCCCC1)c1ccc(Cl)cc1,-1.07%
13,O=C(Cc1ccc(F)cc1)Nc1c(C(=O)N2CCN(c3ncccn3)CC2)oc2ccccc12,-56%
14,Cc1ccc2c(c1)nc(NCCCO)n2C,-3.54%
15,O=C(CCCCCN1C(=O)[C@@H]2Cc3ccccc3CN2C1=O)N[C@@H](Cc1ccc(O)cc1)C(=O)O,1.02%
16,CCN(C(=O)c1ccc(C)c(Br)c1)c1ccccc1,-20.5%
17,COc1cc(CC(=O)OCC(=O)Nc2ccc3c(c2)OCCO3)cc(OC)c1OC,26%
18,Cc1ccn2c(NC(=O)c3ccco3)c(-c3ccccc3)nc2c1,-23.7%
19,CCc1ccc(C(=O)COC(=O)CNC(=O)c2ccc(Br)o2)cc1,-64%
20,O=C(N/C=C/c1ccccc1)Nc1ccc(Cl)cc1,10.3%
21,CCCCCCCN1CCC(=O)N([C@H](CO)c2ccccc2)CC1,-63.7%
22,CCCCNC(=O)CC1N=C2c3ccccc3N=C(SCC(=O)Nc3cccc(OC)c3)N2C1=O (centres unmarked),-10.6%

row,SMILES,"hERG current change (%, negative = inhibition) at 10uM"
1,C=CCNC(=S)N1CCN(c2ccccc2Cl)CC1,-6.87%
2,O=C(CCCN1C(=O)c2ccccc2C1=O)NCCc1ccc(OC(F)F)cc1,-65.3%
3,Cc1cc2c3c(c1C)C(=O)C(=O)N3C(C)(C)CC2C (centres unmarked),6.5%
4,Cc1ccc2c(c1)N(C(=O)CCC(=O)NCCCN1CCOCC1)CCO2,5.17%
5,Cc1cccc(C)c1OCc1cc(C(=O)N2CCC(c3ccncc3)CC2)no1,-55.8%
6,O=C(NCC(c1ccco1)N1CCc2ccccc2C1)c1ccccc1 (centres unmarked),-19%
7,CN=c1sc2ccccc2n1CC(O)COc1ccccc1 (centres unmarked),-57.5%
8,COCCN1CCCC(CNCc2cn(C)nc2-c2ccc(Oc3ccccc3)cc2)C1 (centres unmarked),-33.2%
9,O=C(CN1CCN(c2ccccn2)CC1)Nc1cccc(F)c1,5.56%
10,Cc1cccc(C)c1NC(=O)/C(C#N)=C/c1ccsc1,-13.2%
11,Cc1ccc2nc3c(cc(C(=O)NC4CCS(=O)(=O)C4)n3Cc3ccccc3)c(=O)n2c1 (centres unmarked),19.6%
12,Cc1ccccc1N(C(=O)c1csnn1)C(C(=O)NC1CCCCC1)c1ccncc1 (centres unmarked),10.7%
13,COCCn1c(SCC(=O)Nc2cc(C(C)(C)C)nn2-c2ccccc2)nc2ccccc2c1=O,-4.39%
14,O=C(CN(C1CCCCC1)S(=O)(=O)c1ccc(Cl)cc1)NCCCO,-25.8%
15,O=C(Cn1cnc2c(nnn2Cc2ccccc2F)c1=O)NCC1CCCO1 (centres unmarked),-3.88%
16,O=C(CCn1nc(-c2ccc(Cl)cc2)ccc1=O)N1CCN(c2ccc(F)cc2)CC1,-52.9%
17,O=C(c1ccccc1)N1CCN(C(=O)c2ccncc2)CC1,14.3%
18,Cc1cc(=O)[nH]c2c(C)cc(S(=O)(=O)N3CCCCC3)cc12,4.69%
19,O=C(CSc1ccccc1)NC(=O)NCc1ccccc1,5.87%
20,COc1cccc(-c2nc(CS(=O)(=O)CC(=O)NCCCN3CCOCC3)c(C)o2)c1,7.17%
21,O=C(NCCOc1ccc(Cl)cc1)C1CC(=O)N(c2ccc3c(c2)OCCO3)C1 (centres unmarked),-27.9%
22,Cc1ccc2c(c1)N(C(=O)CCC(=O)NCCCN1CCN(C)CC1)CCO2,-5.06%
